Screens from PubChem.
An excerpt weighted towards active compounds, which were near 12% of everything screened.
AMA1-RON2 inh = inhibitors of Plasmodium falciparum AMA1-RON2 interaction | AlphaScreen AMA1-biotinylated RON2 peptide binding | Potency, µM (doses to about 58.2 µM), for the others: at the top dose activity change, negative = inhibition, actives largely listed as inhibitors | actives 0.2% (n = 360,000);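 further: 0% = vehicle wells and -100% = peptide control; nearly all actives have a fitted effect of over 45% in size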
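AMA1 (3D7) with his tag at 25 nM final met compounds first, then biotinylated RON2 peptide at 25 nM; detection used donor plus acceptor beads, 10 µg/mL apiece, read by AlphaScreen after 30 min at room temperature.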
Pf growth 48h = inhibits P. falciparum growth in the first generation, 48 h; P. falciparum luciferase growth in erythrocytes, 48 h; Potency, µM (series often up to 28.7 µM), for the others: at the top dose activity change, negative = inhibition, actives largely listed as inhibitors; actives 5.9% (n = 310,000); further: on the % scale 0 is the no-effect control and ±100 the full control effect
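Erythrocytes infected with P. falciparum carrying an integrated firefly luciferase reporter (2% hematocrit, 0.1% parasitemia final) were exposed to compounds in RPMI 1640 with 0.5% Albumax at 37 C, 5% CO2. Growth inhibition was scored as reduced luminescence.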
Pf growth 96h = P. falciparum growth inhibition at 96 hours; P. falciparum luciferase reporter growth, 96 h; Potency, µM (series often up to 28.7 µM), for the others: top-dose activity change, negative = inhibition, usual class: inhibitors; actives 6.9% (n = 320,000); AID 504834; further: on the % scale 0 is the no-effect control and ±100 the full control effect
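P. falciparum expressing integrated firefly luciferase, in erythrocytes at 2% hematocrit, 0.05% parasitemia, incubated with compounds 96 h at 37 C, 5% CO2. Growth inhibition read as loss of luminescence; two-generation exposure targets delayed-death apicoplast inhibitors.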
NS1 inh = influenza NS1 inhibition; Potency, µM (top dose mostly 46.1 µM), for inactives: at the top dose activity, positive = more growth; actives 0.4% (n = 270,000); AID 2326; calls by dose curve; further: actives are rising curves; nearly all actives have a fitted effect of over 50% in size
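OD600 was taken as the measure of yeast growth restored by compound in an NS1-expressing S. cerevisiae strain. Cells had been washed out of glucose medium and diluted 1:100 into galactose -URA medium, pH 6.0.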
HCV inh = blocks hepatitis C virus; actives 3.4% (n = 340,000); Huh7.5.1 HCVcc-Cre infection, luciferase reporter, 44 h; Potency, µM (titrated, usually from 41.8 µM), inactives show at the highest dose activity change, negative = inhibition, most hits filed as inhibitors; further: on the % scale 0 is the no-effect control and ±100 the full control effect
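A cell-based infection assay in which seeded cells (1,000 per well) receive test compound after 4 h, are inoculated with HCVcc-Cre at approximately 0.5 moi, and are incubated 44 h before luminescence detection.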
SARS PLpro yeast = SARS-CoV PLP inhibition in yeast | actives 0.19% (n = 330,000) | S. cerevisiae expressing SARS-CoV PLpro, growth rescue | Potency, µM (doses to about 32.9 µM), without a hit: at the top dose activity, positive = growth rescue, most hits filed as activators; calls by dose curve; further: 0% is about no effect; nearly all actives have a fitted effect of over 55% in size
* hit, by the source's call; ? = inconclusive; nt = no result shown; [ ] = dose if it differs, or a comment. Unless noted, the call rests on the fitted dose curve; in most records, active means well fitted curve in the direction sought with a large enough effect; inconclusive means small, poorly fitted or top-dose-only effect, or another doubt; inactive means no such curve, though single readings can be large; an effect the other way counts as inactive or inconclusive. Potency means the concentration at half of the fitted maximal effect.

SMILES	AMA1-RON2 inh	Pf growth 48h	Pf growth 96h	NS1 inh	HCV inh	SARS PLpro yeast
CS(=O)(=O)c1ccc(Sc2nc3ccccc3s2)c([N+](=O)[O-])c1	-20%	13µM*	?	8%	?	-18%
CS(=O)(=O)c1ccc(/C=N\NC(N)=S)cc1	nt	nt	nt	-4%	nt	nt
COc1ccc(OC)c(Nc2cc(C)nc3ccccc23)c1	-16%	?	?	-12%	?	5%
COc1cc(C(=O)NCCC(=O)NC2CCCCC2)cc(OC)c1OC	0%	-1%	9.3µM*	0%	17%	-3%
CN(c1ccc(C(=O)NCCSCc2ccc(Cl)cc2)cc1)S(=O)(=O)c1ccccc1	-9%	4%	?	-24%	?	-18%
O=[N+]([O-])c1ccc(O)c(/C=N/Nc2ncnc3c2cnn3-c2ccccc2)c1	92%	1.2µM*	0.52µM*	2%	2.8µM*	-2%
COc1ccc(S(=O)(=O)N2CCN(C(=O)N3CCOCC3)C2C)cc1 (configuration not stated)	-3%	27%	1%	-3%	15%	-8%
CC(C)CC(=O)N1CCN(C(=O)c2ccc(-c3ccccc3)cc2)CC1	-4%	-16%	59%	10%	-16%	-9%
Cc1cc(N2CCN(C)CC2)nc2ccc(NC(=S)NCc3cccs3)cc12	-12%	?	-3%	0%	10µM*	-1%
O=C(NCc1ccccc1)C(c1cccnc1)N(C(=O)c1csnn1)c1ccccc1 (configuration not stated)	0%	3%	12%	2%	10%	-4%
O=C(NC1CCCCC1)C(c1ccncc1)N(Cc1ccccc1)C(=O)c1ccc(-c2ccccc2)[nH]1 (configuration not stated)	-27%	?	-3%	-15%	13µM*	-5%
Cc1ccc(S(=O)(=O)N(C)C)cc1NC(=O)C(C)OC(=O)/C=C/c1cccs1 (configuration not stated)	-4%	105%	-11%	-3%	-2%	1%
C#CCOCCOCCOCCNc1nc(N2CCN(C(=O)[C@H]([C@@H](C)CC)n3cc(CCCCN)nn3)CC2)nc(N2CCN(C(=O)[C@H]([C@@H](C)CC)n3cc(CCCN=C(N)N)nn3)CC2)n1	-13%	?	7.4µM*	nt	2%	8%
COCCN=c1scc(-c2ccccc2)n1/N=C/c1c[nH]c2ccccc12	?	?	?	19%	?	-88%
Cc1ccc(C)n1-n1cnc2sc(-c3ccccc3)cc2c1=O	?	?	-4%	-33%	22µM*	-19%
C=CCNc1ncnc2c1ncn2[C@H]1CN(C2CCCC2)C[C@@H](CO)O1	6%	nt	nt	nt	nt	nt
O=C(CON1C(=O)c2ccccc2C1=O)c1ccccc1	nt	nt	nt	-3%	nt	nt
Cc1ccccc1NC(=O)C1CCN(S(=O)(=O)c2cccc3nonc23)CC1	-4%	-6%	-24%	?	-4%	1%
Cc1ccc2nc3c(c(Nc4ccccc4)c2c1)CCC3	-11%	?	9.3µM*	-33%	?	-1%
OC(CNc1ncnc2sccc12)c1ccccc1 (configuration not stated)	6%	146%	210%	-2%	3.2µM*	1%
O=C(/C=C/c1ccco1)NCC1CCCO1 (configuration not stated)	-17%	3%	0%	-10%	25%	-1%
S=C(Nc1ccccc1Cl)N1CCCC1	-3%	12%	16%	1%	19%	1%
COC(=O)c1ccc2nc(-c3cccc(Cl)c3)c(Cc3cccc(F)c3)n2c1	-14%	nt	nt	nt	nt	nt
NC(=O)c1ccc(NC(=O)COC(=O)CNC(=O)c2sc3ccccc3c2Cl)cc1	0%	-17%	?	nt	-5%	9%
Cc1ccc(Cl)cc1NC(=S)Nn1cnnc1	43%	0%	2.6µM*	21%	21%	?
SMILES	AMA1-RON2 inh	Pf growth 48h	Pf growth 96h	NS1 inh	HCV inh	SARS PLpro yeast
COc1ccc(S(=O)(=O)N2CCC(NC(=O)C3CCCCC3)CC2)cc1	-2%	16%	19%	5%	?	-2%
COc1ccccc1-c1cc(C(F)(F)F)nc(S(=O)(=O)CCCC(=O)Nc2cc(C)on2)n1	7%	-9%	1.9µM*	2%	20%	3%
CN(C)S(=O)(=O)N1CCCC(C(=O)c2ccc(C(F)(F)F)cc2)C1 (configuration not stated)	-6%	-7%	0.83µM*	0%	0%	1%
Cc1ccccc1C(=O)NC1CCN(Cc2nnnn2C(C)(C)C)CC1	-11%	6%	46%	2%	13%	1%
Cc1ccc(C(=O)n2nc(C#N)c(C#N)c2N)cc1	12%	35%	3%	3%	17%	-2%
Cc1ccc(CN2CCNC(=O)C2CC(=O)N(C)CCc2ccccc2)cc1 (configuration not stated)	0%	?	7.4µM*	-2%	0%	0%
COc1ccc(CCN(C)CC(O)COC(c2ccc(F)cc2)c2ccc(F)cc2)cc1OC (configuration not stated)	-8%	13µM*	10µM*	2%	?	1%
COCCn1c(SCc2cnc(-c3ccccc3)s2)nnc1-c1ccncc1	-6%	?	9.3µM*	-1%	-26%	3%
Cn1c(-c2ccccc2O)cc2ccccc21	-11%	3.7µM*	5.2µM*	0%	-9%	-40%
C=CCOc1ccccc1CN(C(=O)CCl)c1ccc2c(c1)OCO2	-15%	?	12µM*	16%	?	4%
COc1cccc(-c2nc(N3CCN(C)CC3)c3ccccc3n2)c1O	-6%	0%	0%	-9%	?	-1%
COc1cc(OC)c2c(c1C(CCN1CCOCC1)c1ccc(N(C)C)cc1)OC(=O)CC2c1ccc(N(C)C)cc1 (configuration not stated)	14µM*	10µM*	?	-41%	?	4%
NC1CCN(c2cccc(Cl)n2)CC1	nt	-3%	-15%	-9%	nt	nt
CCOC(=O)C1(c2ccccc2)CCN(CCC(=O)Nc2cccc(Br)c2)CC1	-15%	?	?	nt	11µM*	0%
O=[N+]([O-])c1ccccc1N/N=C1\CC2CC=CC12 (configuration not stated)	20µM*	56%	31%	nt	-1%	-1%
